Assay outcomes: PubChem, National Center for Advancing Translational Sciences (NCATS)
Compounds with a hit are over-represented: about 21% of the library has one in this group of screens.
Pf growth 48h = P. falciparum growth inhibition at 48 hours (one generation); P. falciparum luciferase growth in erythrocytes, 48 h; hit rate 5.9% among 310,000; AID 504832; Potency, µM (titrated, usually from 28.7 µM), for inactives: at the top dose activity change, negative = inhibition, most hits filed as inhibitors; also: potency is read from the fitted curve at half-maximal effect; % is scaled to controls: 0 for no effect and ±100 for the full control effect
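In quantitative HTS format, infected erythrocytes bearing luciferase-reporter parasites were treated for a single generation at 37 C. Luminescence after adding detection reagent served as the growth measure.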
Sm TGR block = inhibitors of Schistosoma mansoni thioredoxin glutathione reductase | Q962Y6 | purified TGR, DTNB reduction, TNB absorbance 405 nm | Potency, µM (series often up to 114 µM), for inactives: at the top dose activity change, negative = inhibition, hits mostly inhibitors | hit rate 3% among 360,000 | AID 485364; also: potency is read from the fitted curve at half-maximal effect; % is scaled to controls: 0 for no effect and ±100 for the full control effect; nearly all actives have a fitted effect of over 60% in size
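First, TGR (20 nM dispensed) and NADPH were mixed with compound. Second, a 15 min room-temperature incubation followed. Third, further NADPH and then DTNB were added to start the reaction. Finally, TNB absorbance was monitored kinetically.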
NS1 function inh = blocks influenza NS1 protein function; AID 2326; hit rate 0.4% among 270,000; Potency, µM (doses to about 46.1 µM), inactives show top-dose activity, positive = more growth; calls by dose curve; also: potency is read from the fitted curve at half-maximal effect; actives are rising curves; nearly all actives have a fitted effect of over 50% in size
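Read-out: OD600 growth recovery of NS1-expressing budding yeast. Cells grown overnight at 30C in -URA glucose medium, washed, resuspended and diluted 1:100 in 2% galactose assay medium, pH 6.0. Same strain lacking NS1 served as positive control.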
Pf growth 96h = P. falciparum growth inhibition at 96 hour, primary screen for plastid delayed-death inhibitors. hit rate 6.9% among 320,000. AID 504834. Potency, µM (titrated, usually from 28.7 µM), without a hit: at the highest dose activity change, negative = inhibition, hits mostly inhibitors. P. falciparum luciferase reporter growth, 96 h; also: potency is read from the fitted curve at half-maximal effect; % is scaled to controls: 0 for no effect and ±100 for the full control effect
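P. falciparum expressing integrated firefly luciferase, in erythrocytes at 2% hematocrit, 0.05% parasitemia, incubated with compounds 96 h at 37 C, 5% CO2. Growth inhibition read as loss of luminescence; two-generation exposure targets delayed-death apicoplast inhibitors.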
Shiga inhibitor = inhibitors of Shiga toxin in Vero cells; Vero cells, Shiga toxin protein synthesis inhibition reporter; inhibition, % at 38.7 µM; hit rate 9.2% among 290,000; in the data active = inhibition mostly above about 28%, no sharp cut-off; inactive = mostly below about 43%; also: 0% is about no effect
Cycloheximide cs = counter-screen for Shiga toxin inhibitors: cycloheximide protein synthesis inhibition; cell reporter, cycloheximide protein synthesis inhibition counterscreen; max response, %; hit rate 12% among 300,000; in the data active = max response mostly above about 13%, no sharp cut-off; inactive = mostly below about 14%; also: read at 38.3 µM for the half of the compounds with a filed dose; 0% is about no effect
* hit, by the source's call; ? = inconclusive; . = not tested or not shown; ! = a repeat was not active. Unless noted, calls follow the shape of the dose curve; as a rule, active = well fitted curve in the direction sought with a large enough effect; inconclusive = small, poorly fitted or top-dose-only effect, or another doubt; inactive = no such curve, though single readings can be large; an effect the other way counts as inactive or inconclusive.

SMILES	Pf growth 48h	Sm TGR block	NS1 function inh	Pf growth 96h	Shiga inhibitor	Cycloheximide cs
CCc1cccc(N=c2c([N+](=O)[O-])nn(-c3ccc(Cl)cc3)n2O)c1	?	10%	-2%	.	21	2
O=C(NCc1cccs1)C(Cc1ccccc1)n1cccc1 (centres undefined)	?	40µM*	-8%	-16%	-4	-2
O/N=C1/CC/C(=N\O)c2nn(-c3ccccc3)nc21	60%	3%	-7%	-3%	36	31*
O=C(CNc1ccc(Br)cc1)c1ccccc1	?	0%	-21%	9%	21	18*
Cc1noc(C)c1S(=O)(=O)N1CCCC(C(=O)NCCc2ccc(Cl)cc2)C1 (centres undefined)	12µM*	-7%	-4%	.	12	6
COc1cc(CNC(C)(C)CO)cc(Br)c1OCc1ccc(Cl)cc1	13µM*	1%	-8%	?	8	-3
C[C@@H]1CC[C@@H]2N(C1)C[C@H]1[C@@](O)([C@H](O)C[C@]3(O)[C@H]4CC[C@H]5[C@]6(O)O[C@]4(C[C@]13O)[C@@]5(C)CC[C@@H]6O)[C@@]2(C)O	.	.	-5%	.	.	.
COc1cccc(NC(=O)CN2C(=O)NC(C)(CC(C)C)C2=O)c1 (centres undefined)	-29%	11%	.	24%	-21	1
CCc1ccc(OCc2cc(=O)n3c4c(sc3n2)CCCC4)cc1	.	-10%	.	.	.	.
CS(=O)(=O)N(CC(=O)Nc1ccccc1C(=O)NCCc1ccccc1)c1ccc2c(c1)OCCO2	?	-35%	4%	.	80	35*
Clc1ccc2c(c1)N(CCCN1CCCC13CCCCC3)c1ccccc1S2	.	.	-8%	.	.	.
c1ccc(CCn2c(C3CC3)nc3ccccc32)cc1	.	-15%	-63%	3.3µM*	-5	-4
O=c1c2sc3ccccc3c2n(Cc2ccccc2F)c(=O)n1CCc1ccccc1	.	-9%	.	.	.	.
Cc1nn(Cc2noc(C(=O)NCc3cccc(F)c3)n2)c(C)c1Br	.	6%	.	.	.	.
Cc1ccc(O)c(Nc2nc(-c3ccccc3)nc3ccccc23)c1	?	-17%	-2%	-15%	.	-3
NC(=O)CC[C@@H]1NC(=O)[C@H](Cc2ccccc2)NC(=O)[C@H](Cc2ccc(O)cc2)NC(=O)[C@@H](N)CSSC[C@@H](C(=O)N2CCC[C@H]2C(=O)N[C@@H](CCCN=C(N)N)C(=O)NCC(N)=O)NC(=O)[C@H](CC(N)=O)NC1=O	?	-8%	3%	12µM*!	-5	4
CCN(/N=C/C=C/c1ccccc1)c1cc(=O)n(C)c(=O)[nH]1	?	-8%	3%	7.4µM*	13	0
O=C1COc2ccc(S(=O)(=O)CCC(=O)N3CCN(c4cccc(C(F)(F)F)c4)CC3)cc2N1	-10%	-14%	4%	?	0	-10
COc1cccc(Nc2nc(-c3cccc(N4C(=O)c5ccccc5C4=O)c3)cs2)c1	10%	-11%	?	0%	30	33*
CCNC(=O)CSc1nc(-c2ccc(F)cc2)cs1	27%	-12%	.	?	101*	32*
COc1ccc(-c2onc(C)c2C)cc1S(=O)(=O)NCc1ccco1	.	-20%	.	.	.	.
Cc1ccc(CNC(=O)c2cnn(-c3cccc(C)c3)c2C2CCN(C(=O)OC(C)(C)C)CC2)cc1	.	7%	.	.	.	.
C=CCn1c(CCNC(=O)c2cccs2)nnc1SCC(=O)c1ccc(Br)cc1	.	-17%	-1%	?	-14	-2
COc1ccc2nc3sc(C(=O)N4CCN(C)CC4)cc3cc2c1	19%	0%	3%	1%	20	15*
COCCCN1C(=O)c2ccc(C(=O)OCC(=O)N(CCC#N)c3cc(C)cc(C)c3)cc2C1=O	1%	-1%	.	29%	.	.
SMILES	Pf growth 48h	Sm TGR block	NS1 function inh	Pf growth 96h	Shiga inhibitor	Cycloheximide cs
Cc1cc(C)cc(N=c2c([N+](=O)[O-])nn(-c3cccc(Cl)c3)n2O)c1	.	-25%	-3%	3.7µM*	-8	-4
CC(C(=O)Nc1ccc(Cl)cc1)N1C(=O)NC2(CCCC2)C1=O (centres undefined)	18%	0%	0%	1%	4	-3
CCOc1ccc(S(=O)(=O)Nc2ccc(C(=O)NCC3(N4CCCCC4)CCCCC3)cc2)cc1	3.3µM*	3%	.	1.2µM*	.	.
COc1ccccc1CNC(=O)c1cn(C)c2ccc(S(=O)(=O)N(C)C3CCCCC3)cc2c1=O	.	1%	.	.	.	.
CN(C)C(CNc1ncnc2sccc12)c1cccs1 (centres undefined)	0%	1%	-4%	?	17	12
COc1ccc(C(CNC(=O)c2cccc(Br)c2)N2CCCC2)cc1 (centres undefined)	.	-12%	3%	?	-7	-4
